{"source": "the antibiotic and cytotoxicity screens of Wong et al. (2023)", "note": "The campaign covered roughly 39,000 compounds. About 1,500 (3.8%) were called active. The list comes from a sample in which actives are over-represented; it also holds similar structures and randomly drawn compounds.", "data": [{"test_system": "HSkMC (human skeletal muscle cells)", "experiment": "cytotoxicity call (relative viability < 0.9)", "settings": "10 µM", "values": [{"compound": "Cc1noc(C)c1S(=O)(=O)Nc1ccc2c(c1)C(=O)N([C@H](C)CO)C[C@@H](C)[C@@H](CN(C)CC1CCCCC1)OCCCC[C@@H](C)O2", "cytotoxicity call": "inactive"}, {"compound": "CN(C)CCN1CC2(CCN(C(=O)c3cnccn3)CC2)OCC1=O", "cytotoxicity call": "inactive"}, {"compound": "CC(C)NC(=O)Nc1ccc2c(c1)C(=O)N([C@@H](C)CO)C[C@@H](C)[C@H](CN(C)S(=O)(=O)c1cn(C)cn1)OCCCC[C@@H](C)O2", "cytotoxicity call": "inactive"}, {"compound": "C/C=C/c1ccc2c(c1)O[C@@H](CN(C)S(=O)(=O)c1ccc(C)cc1)[C@@H](C)CN([C@@H](C)CO)S2(=O)=O", "cytotoxicity call": "inactive"}, {"compound": "O=C(CCCCCCC(=O)Nc1ccc([C@H]2O[C@@H](COc3ccccc3)C[C@H](c3ccccc3)O2)cc1)NO", "cytotoxicity call": "inactive"}, {"compound": "O=C1OC2(c3ccccc31)c1cc(I)c(O)c(I)c1Oc1c2cc(I)c(O)c1I", "cytotoxicity call": "active"}, {"compound": "Cc1noc(C)c1NC(=O)Nc1ccc2c(c1)CC(=O)N([C@H](C)CO)C[C@@H](C)[C@H](CN(C)S(=O)(=O)c1cccs1)O2", "cytotoxicity call": "inactive"}, {"compound": "Cc1cc(C=Cc2ccc3cc(N(C)C)ccc3[n+]2C)c(C)n1-c1ccccc1.O=C([O-])c1cc2ccccc2c(Cc2c(O)c(C(=O)O)cc3ccccc23)c1O", "cytotoxicity call": "active"}, {"compound": "COc1ccc(S(=O)(=O)N(C)C[C@@H]2Oc3ccc(NS(=O)(=O)c4cccs4)cc3C(=O)N([C@@H](C)CO)C[C@@H]2C)cc1", "cytotoxicity call": "inactive"}, {"compound": "NCc1ccc(-n2cccn2)cc1", "cytotoxicity call": "inactive"}, {"compound": "C[C@H](CO)N1C[C@H](C)[C@H](CN(C)Cc2ccc(F)cc2)Oc2cc(C#CC(C)(C)O)ccc2S1(=O)=O", "cytotoxicity call": "inactive"}, {"compound": "C[C@@H]1CN([C@H](C)CO)C(=O)Cc2cc(NC(=O)CCCCCC(=O)Nc3ccccc3N)ccc2O[C@@H]1CN(C)Cc1ccc(Oc2ccccc2)cc1", "cytotoxicity call": "active"}, {"compound": "C[C@H](CO)N1C[C@H](C)[C@@H](CN(C)C(=O)Nc2ccccc2)Oc2ccc(NS(C)(=O)=O)cc2C1=O", "cytotoxicity call": "inactive"}, {"compound": "CCCCc1oc2ccc(NS(C)(=O)=O)cc2c1C(=O)c1ccc(OCCCN(CCCC)CCCC)cc1", "cytotoxicity call": "active"}, {"compound": "C[C@H](CO)N1C[C@H](C)[C@H](CN(C)C(=O)c2ccc3c(c2)OCO3)Oc2ncc(C#CCN(C)C)cc2C1=O", "cytotoxicity call": "inactive"}, {"compound": "COc1ccc(NC(=O)N(C)C[C@H]2Oc3c(NC(=O)C4CC4)cccc3C(=O)N([C@@H](C)CO)C[C@@H]2C)cc1", "cytotoxicity call": "inactive"}, {"compound": "C[C@H](CO)N1C[C@H](C)[C@H](CN(C)C(=O)Nc2ccc(F)cc2)OCCCC[C@H](C)Oc2ccc(NC(=O)Nc3ccc4c(c3)OCO4)cc2C1=O", "cytotoxicity call": "inactive"}, {"compound": "O=c1nc[nH]c2c1ncn2[C@H]1CC[C@@H](CO)O1", "cytotoxicity call": "inactive"}, {"compound": "Cc1ccc(S(=O)(=O)Nc2cccc3c2O[C@H](CN(C)C(=O)Nc2cccc4ccccc24)[C@@H](C)CN([C@@H](C)CO)C3=O)cc1", "cytotoxicity call": "active"}, {"compound": "NC[C@@H](CO)Cc1ccsc1", "cytotoxicity call": "inactive"}, {"compound": "Cc1noc(C)c1NC(=O)Nc1ccc2c(c1)C(=O)N([C@@H](C)CO)C[C@H](C)[C@@H](CN(C)Cc1ccc(Cl)c(Cl)c1)OCCCC[C@@H](C)O2", "cytotoxicity call": "inactive"}, {"compound": "Cc1ccc(S(=O)(=O)Nc2ccc3c(c2)C(=O)N([C@H](C)CO)C[C@@H](C)[C@@H](CN(C)S(C)(=O)=O)OCCCC[C@H](C)O3)cc1", "cytotoxicity call": "inactive"}, {"compound": "C[C@@H]1CCCCO[C@@H](CN(C)Cc2ccc(C(F)(F)F)cc2)[C@@H](C)CN([C@H](C)CO)C(=O)c2cc(NS(=O)(=O)c3ccccc3)ccc2O1", "cytotoxicity call": "inactive"}, {"compound": "C[C@H](CO)N1C[C@H](C)[C@H](CN(C)CC2CC2)Oc2ccc(NC(=O)CCN3CCOCC3)cc2CC1=O", "cytotoxicity call": "inactive"}, {"compound": "O=C(Nc1ccc(-c2nc3ccc(NC(=O)c4ccc(NC(=O)c5cccc6ccccc56)cc4)cc3[nH]2)cc1)c1ccc(NC(=O)c2cccc3ccccc23)cc1", "cytotoxicity call": "inactive"}, {"compound": "Cc1noc(C)c1NC(=O)N(C)C[C@@H]1OCCCC[C@@H](C)Oc2ccc(NC(=O)CCCCCC(=O)Nc3ccccc3N)cc2C(=O)N([C@H](C)CO)C[C@@H]1C", "cytotoxicity call": "inactive"}, {"compound": "C[C@@H]1CCCCO[C@H](CN(C)CC2CCCCC2)[C@H](C)CN([C@@H](C)CO)C(=O)c2cc(NS(=O)(=O)c3ccc(Cl)cc3)ccc2O1", "cytotoxicity call": "active"}, {"compound": "C[C@@H]1CCCCO[C@H](CN(C)S(=O)(=O)c2ccccc2)[C@H](C)CN([C@@H](C)CO)C(=O)c2cc(NC(=O)Nc3cccc4ccccc34)ccc2O1", "cytotoxicity call": "inactive"}, {"compound": "C[C@@H]1CCCCO[C@H](CN(C)Cc2ccc(C(F)(F)F)cc2)[C@@H](C)CN([C@@H](C)CO)C(=O)c2cc(NC(=O)C3CCCCC3)ccc2O1", "cytotoxicity call": "inactive"}, {"compound": "O=C(C[C@@H]1CC=CCC[C@@H](Cc2ccc(F)cc2)C(=O)OC[C@@H](Cc2c[nH]c3ccccc23)NC1=O)N[C@H](CO)Cc1ccccc1", "cytotoxicity call": "active"}, {"compound": "O=C(C[C@H]1C[C@H]2c3cc(NC(=O)C4CCOCC4)ccc3O[C@H]2[C@H](CO)O1)NCc1ccc2c(c1)OCO2", "cytotoxicity call": "inactive"}, {"compound": "C[C@@H]1CN([C@@H](C)CO)C(=O)c2cc(NC(=O)Nc3ccc(F)cc3)ccc2O[C@@H]1CN(C)Cc1ccc(-c2ccccc2)cc1", "cytotoxicity call": "active"}, {"compound": "COc1ccc2c3c([nH]c2c1)[C@@H](CO)N(C[C@]13CN(CCc2ccccc2)C1)C(=O)CN1CCOCC1", "cytotoxicity call": "inactive"}, {"compound": "C[C@H]1CN([C@@H](C)CO)C(=O)Cc2cc(NC(=O)Nc3cccc4ccccc34)ccc2O[C@H]1CN(C)Cc1ccc(C(F)(F)F)cc1", "cytotoxicity call": "active"}, {"compound": "C[C@@H]1CN([C@H](C)CO)C(=O)Cc2cc(NC(=O)Nc3ccc(C(F)(F)F)cc3)ccc2O[C@@H]1CN(C)Cc1ccccc1", "cytotoxicity call": "active"}, {"compound": "C[C@@H]1CCCCO[C@@H](CN(C)Cc2ccc(C(F)(F)F)cc2)[C@@H](C)CN([C@H](C)CO)C(=O)c2cc(NS(=O)(=O)c3ccc(Cl)cc3)ccc2O1", "cytotoxicity call": "inactive"}, {"compound": "C[C@@H]1CN([C@H](C)CO)C(=O)Cc2cc(NC(=O)Nc3ccc4c(c3)OCO4)ccc2O[C@@H]1CN(C)Cc1ccc(C(=O)Nc2ccccc2N)cc1", "cytotoxicity call": "inactive"}, {"compound": "O=C(C[C@H]1CC[C@H]2[C@@H](COC[C@@H](O)CN2C(=O)c2cccnc2)O1)NCc1ccc(-c2ccccc2)cc1", "cytotoxicity call": "inactive"}]}]}
